High-throughput results as filed in PubChem.
PNC inhibitor: blocks assembly of the perinucleolar compartment. PC3M PTB-GFP, PNC prevalence imaging, 16 h; stronger effect = lower value. activity change (PNC), negative = inhibition, % at 10 µM. hit rate 3.1% among 140,000. AID 2417;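 active = readout at or below -70, meaning at least 70% loss of cells showing the perinucleolar compartment, a nuclear body marking cancer cells; inconclusive = readout between -30 and a set limit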;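 also: plate controls were DMSO wells for no effect and camptothecin positive control wells for full effect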
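Read-out is percentage of cells bearing a perinucleolar compartment, from automated 20x imaging of fixed, Hoechst-stained PC3M PTB-GFP cells. Cells were seeded 4 h, then exposed 16 h to compound (23 nl of library stock) in duplicate plates.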
ALDH1A1 block: inhibitors of human aldehyde dehydrogenase 1A1 | Potency, µM (top dose mostly 75.3 µM), without a hit: at the top dose activity, negative = inhibition, actives largely listed as inhibitors | Purified ALDH1A1, NADH fluorescence, propionaldehyde substrate | hit rate 7.3% among 220,000;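 also: potency is read from the fitted curve at half-maximal effect; plate controls were no enzyme wells and a reference inhibitor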
Target sequence (P00352 whole entry, looked up): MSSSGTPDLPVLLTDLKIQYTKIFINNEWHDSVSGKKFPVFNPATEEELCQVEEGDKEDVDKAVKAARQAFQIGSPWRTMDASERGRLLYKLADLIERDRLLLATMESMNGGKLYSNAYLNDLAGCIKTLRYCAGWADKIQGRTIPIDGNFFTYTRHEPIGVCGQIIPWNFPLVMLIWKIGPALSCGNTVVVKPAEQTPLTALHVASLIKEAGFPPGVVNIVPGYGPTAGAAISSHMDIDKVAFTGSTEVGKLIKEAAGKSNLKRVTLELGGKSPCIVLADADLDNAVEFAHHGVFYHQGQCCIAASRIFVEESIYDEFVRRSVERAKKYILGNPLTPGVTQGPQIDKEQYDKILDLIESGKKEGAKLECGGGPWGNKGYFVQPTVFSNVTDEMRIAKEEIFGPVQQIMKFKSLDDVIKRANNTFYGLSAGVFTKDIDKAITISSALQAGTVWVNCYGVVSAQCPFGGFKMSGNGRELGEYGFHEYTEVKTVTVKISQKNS
HPGD inh: HPGD (human) dehydrogenase inhibition. hit rate 4.3% among 150,000. purified HPGD, NADH fluorescence kinetic, PGE2 substrate. Potency, µM, for inactives: at the top dose activity change, negative = inhibition, hits mostly inhibitors. AID 894; also: potency is read from the fitted curve at half-maximal effect
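20 nM HPGD preincubated 15 min at room temperature with compound in 50 mM Tris-HCl pH 8, 0.01% Tween 20. Started with 1 mM NAD+ and 30 uM prostaglandin E2; NADH fluorescence (360/450 nm) read 5 times over 30-s intervals, last minus first.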
KDM4E inh: blocks human JMJD2E demethylase activity. B2RXH2. JMJD2E catalytic domain, FDH-coupled NADH fluorescence (FDH is formaldehyde dehydrogenase). Potency, µM (titrated, usually from 57.1 µM), without a hit: top-dose activity change, negative = inhibition, usual class: inhibitors. hit rate 1.6% among 230,000;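 also: potency is read from the fitted curve at half-maximal effect; 0% = wells with enzyme and -100% = buffer wells without enzyme; nearly all actives have a fitted effect of over 50% in size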
* hit, by the source's call; ? = inconclusive; . = no result shown; [ ] = dose if it differs, or a comment. An excerpt weighted towards active compounds, which were near 11% of everything screened. Unless noted, calls follow the shape of the dose curve; as a rule, active = well fitted inhibition curve with a large enough effect (not every such curve was filed as active); inconclusive = small, poorly fitted or top-dose-only effect, or another doubt; inactive = no such curve, though single readings can be large or run the other way. Unless noted, % is scaled to controls: 0 for no effect and ±100 for the full control effect.

SMILES | PNC inhibitor | ALDH1A1 block | HPGD inh | KDM4E inh
Cc1ccc(S(=O)(=O)/C=C\C#N)cc1 | . | 0.011µM* | 3.5µM* | -27%
O=C(CSc1nc2ccccc2s1)Nc1cc(C(=O)O)cc(C(=O)O)c1 | . | 0% | . | -9%
COC(=O)c1ccc(-c2nc(O)c(C)s2)cc1 | . | 20µM* | . | ?
O=C(NCCN1C(=O)C2C3C=CC(C3)C2C1=O)Nc1cccnc1 (centres undefined) | -28 | -12% | 3% | 0%
COc1ccccc1CN1CC[C@@]2(CCCN(C(=O)c3cccn3C)C2)C1 | . | ? | -4% | .
COc1ccc(NC(=O)CCCn2c(=O)c3sccc3n(Cc3ccccc3)c2=O)cc1 | -28 | 8% | -2% | -5%
O=C(CCCN1C(=O)c2cccc3cccc(c23)C1=O)N1CCN(c2ncccn2)CC1 | . | 28µM* | . | -10%
O=C(OCc1ccccc1)c1cn(-c2ccccc2)nc1-c1ccncc1 | -2 | 20µM* | ? | -18%
CCN1CC2=C(OC(N)=C(C#N)C2c2cccs2)/C(=C/c2cccs2)C1 (centres undefined) | -26 | 18µM* | -14% | 14µM*
Cc1ccsc1-c1n[nH]c(=S)n1CC(C)C | ? | 25µM* | -18% | 5%
CCOC(=O)c1ccc(NC(=O)Nc2ccc(S(N)(=O)=O)cc2)cc1 | -122* | 6% | -10% | 2%
COC(=O)c1sc(S(=O)(=O)NC(C)C(=O)O)c(C(=O)OC)c1C (centres undefined) | . | 8% | . | -3%
Cc1ccc(S(=O)(=O)NCCSc2nnnn2-c2ccccc2)cc1 | ? | 1µM* | -18% | 15%
Cc1ccc(OCCCC(=O)NCc2ccco2)cc1 | 57 | 4% | 25µM* | 8%
C=CCn1c(O)c(N=O)c2ccccc21 | . | . | . | -18%
Cc1c(C(=O)N2CCCCC2)sc(NC(=O)C2CC2)c1C#N | 25 | -6% | 14µM* | 5%
Oc1ccc(/C=N/Nc2nccnc2Cl)c(O)c1 | 53 | ? | 28µM* | ?
CN(C)C(=O)[C@H]1C[C@@H]1[C@H](NC(=O)OCc1ccccc1)c1ccccc1 | . | -12% | -7% | 1%
COc1cccc(-c2cc(C(=O)O)no2)c1 | -1 | 0.56µM* | 5.6µM* | -3%
CC1C[C@@]2(NC(=O)NC2=O)C(C)CN1C (some centres undefined) | -100* | 9% | -15% | 5%
COc1ccc(CCNC(=O)C2CC(=O)N(C3CCCCCCC3)C2)cc1OC (centres undefined) | 11 | ? | -2% | -4%
CCOC(=O)c1c(NC(=O)CN2CCCCC2)sc(CN(C)C)c1-c1ccccc1 | . | -15% | . | -1%
COC(=O)c1cn(-c2ccccc2)nc1-c1ccncc1 | -22 | ? | -7% | -3%
CSc1nc2cc(Cl)ccc2s1 | -12 | -5% | 1% | 1%
CCN(CC)c1ccc2cc(-c3nnc(-c4ccccc4)o3)c(=O)oc2c1 | -100* | ? | -16% | ?
SMILES | PNC inhibitor | ALDH1A1 block | HPGD inh | KDM4E inh
O=C(c1ccc(Cl)cc1)N1CCC(O)(CSc2ccccc2)CC1 | -91* | 1.4µM* | -3% | 6%
Cc1ccc(S(=O)(=O)NCCSc2nnnn2-c2cc(C)ccc2C)cc1 | -21 | 0.89µM* | -5% | -7%
COc1ccc(CCN(Cc2nc3ccccc3c(=O)[nH]2)C(=O)c2ccco2)cc1 | 24 | -3% | -9% | 5%
COc1ccc(C(=O)Oc2cccnc2)cc1OC | 28 | 10µM* | -10% | ?
Cc1cc2cc(NC(=O)c3ccco3)ccc2[nH]1 | ? | 22µM* | ? | 3%
Cc1ccc(NC(=O)Cn2c(=O)oc3ccccc32)cc1 | . | 4% | . | -2%
O=C1CC(c2ccccc2)CC(O)=C1C=NCCN1CCNCC1 (centres undefined) | 19 | 1% | -10% | 0%
O=S(=O)(CCc1ccccc1)c1nc2ccccc2s1 | . | -5% | -11% | 1%
COc1ccc(NC2=NCC(=O)N2c2ccccc2F)c(OC)c1 | -28 | 8% | -4% | 3%
CC(/C=N/n1c(-c2cccnc2)n[nH]c1=S)=C\c1ccccc1 | 39 | ? | 3.2µM* | ?
COc1ccc(CCNC(=O)C2CCC(CNS(=O)(=O)c3ccccc3)CC2)cc1OC (centres undefined) | . | 0.63µM* | . | -10%
C1CCC(Nc2nnnn2C2CCCCC2)CC1 | -28 | 3% | -16% | 0%
C=Cc1c(C)c2cc3nc(cc4[nH]c(cc5nc(cc1[nH]2)C(C)=C5CCC(=O)O)c(CCC(=O)OC)c4C)[C@@]1(C)C3=CC=C(C(=O)OC)[C@H]1C(=O)OC (tested in a mixture with another compound) | . | 3%[20.9 µM] | -5% | -14%[25.5 µM]
CC(SCC(=O)Nc1ccc(S(=O)(=O)N2CCCCC2)cc1)C(=O)O (centres undefined) | -7 | 28µM* | -2% | 0%
COc1cc(-c2nc(S(=O)(=O)c3ccc(C)cc3)c(N(C)C)o2)cc(OC)c1OC | 20 | ? | -11% | ?
O=C(O)CC(C(=O)O)N1C(=O)/C(=C/c2ccc(-c3nc4ccccc4s3)o2)SC1=S (centres undefined) | ? | 10µM* | 25µM* | 2.8µM*
O=C(O)C1CCCN1S(=O)(=O)c1ccc2ccccc2c1 (centres undefined) | -100* | 79% | ? | ?
O=C(COc1ccc2c(c1)CCC2)NCc1ccccc1 | 1 | -1% | -27% | -2%
CCOC(=O)C1CCCN(C(=O)c2cc3ncc(Br)cn3n2)C1 (centres undefined) | 7 | 4% | -29% | -3%
O=C(O)C1C2C=CC(O2)C1C(=O)Nc1ccc(S(=O)(=O)N2CCc3ccccc32)cc1 (centres undefined) | 29 | 10µM* | -22% | 7%
Cc1ccc(C(O)(C(=O)NNc2ccc3ccccc3n2)c2ccc(C)cc2)cc1 | ? | 7% | -15% | ?
O=C(NN1C(=O)C2C3CCC(O3)C2C1=O)c1ccc(Cl)cc1 (centres undefined) | -15 | 5% | 3% | 12%
Cc1nn(-c2ccccc2)c(N2CCCC2)c1/C=N/NC(=S)Nc1ccccc1F | -86* | ? | ? | 4%
CC(=O)OCC(=O)[C@@]1(O)[C@H](C)C[C@@H]2[C@H]3CCC4=CC(=O)C=C[C@]4(C)[C@]3(F)[C@@H](O)C[C@@]21C | . | -2%[20.9 µM] | 0% | -3%[25.5 µM]
CC1(C)CC2C1CCC1(C)OC2(C)CCC1O (centres undefined) | . | -2% | -3% | -1%
SMILES | PNC inhibitor | ALDH1A1 block | HPGD inh | KDM4E inh
CCCn1c(N2CCN(CC(=O)NCc3cccs3)CC2)nc2ccccc21 | -87* | ? | -10% | -1%
O=C(O/N=C\c1ccc(N2CCCCC2)c([N+](=O)[O-])c1)c1c(F)cccc1F | 23 | 18µM* | -20% | 12%
Cc1c(C=O)c(=O)n(-c2ccccc2)n1-c1ccccc1 | 24 | ? | -2% | -6%
COc1cc(/C=N/Nc2ncc(C(F)(F)F)cc2Cl)cc(OC)c1O | -16 | -24% | 14µM* | ?
O=[N+]([O-])c1ccc(Nc2nc(NCCO)nc(N3CCCC3)n2)cc1 | . | 1.6µM* | . | -2%
Cc1ccc2[nH]c(=O)c(CN(Cc3ccco3)C(=O)c3ccncc3)cc2c1 | -23 | -15% | -17% | ?
N#C/C(C(=O)c1ccccc1)=C1/SC=C(N)N1c1ccccc1 | 27 | 3.2µM* | 20µM* | -19%
CC1(C)Cc2nc3oc4c(N(CCO)Cc5ccccc5)ncnc4c3cc2CO1 | -22 | ? | ? | ?
